# High-throughput results deposited in PubChem by National Center for Advancing Translational Sciences (NCATS).
# IL-1B inflam inh: blocks inflammasome-driven IL-1 beta release; hit rate 4.7% among 360,000; AID 743279; THP-1 LPS/ATP IL-1B secretion, AlphaLISA, 16 h; stronger effect = lower value; activity change, % at 57.5 µM; in the data active means activity change below about -50%; inconclusive means mostly about -30% to -49%; further: on the % scale 0 is the no-effect control and ±100 the full control effect
#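 Secreted IL-1B measured by AlphaLISA bead assay after 16 h compound exposure of THP-1 cells; compounds (final up to 57.5 uM) added 1 h before LPS (250 ng/mL) and ATP (1.25 mM) stimulation; lower signal means less secretion.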
# SW480 rereplic: DNA re-replication induction in SW480 cells | SW480 DNA re-replication, Hoechst DNA content imaging, 48 h | Potency, µM (top dose mostly 46.1 µM), for inactives: at the top dose re-replication activation, hits mostly activators | hit rate 1.8% among 340,000; further: potency means the concentration at half of the fitted maximal effect; % of control where 0% means no effect; nearly all actives have a fitted effect of over 55% in size
#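 Image-based read-out: total Hoechst fluorescence of nuclei (405 nm excitation, 500-530 nm emission), with hits raising the fraction of high-intensity nuclei. SW480 colon cells incubated 48 hr with compounds at 37 C.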
# MCF10A rereplic: DNA re-replication induction in MCF 10a cells | Potency, µM (doses to about 46.1 µM), for inactives: at the highest dose activity, positive = re-replication, most hits filed as activators | MCF 10A DNA re-replication, Hoechst nuclear intensity, 48 h | hit rate 2.9% among 350,000; further: potency means the concentration at half of the fitted maximal effect; % of control where 0% means no effect; nearly all actives have a fitted effect of over 50% in size
# DT40 TDP1 no CPT: qHTS for Inhibitors of human tyrosyl-DNA phosphodiesterase 1 (TDP1): qHTS in cells in absence of CPT; DT40 Tdp1-/- hTDP1 cells, no CPT, ATP luminescence, 48 h; Potency, µM (series often up to 46.2 µM), inactives show at the top dose activity change, negative = growth inhibition, hits mostly inhibitors; hit rate 15% among 420,000; further: potency means the concentration at half of the fitted maximal effect; on the % scale 0 is the no-effect control and ±100 the full control effect; nearly all actives have a fitted effect of over 55% in size
#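 Compound effects on proliferation are scored in DT40 Tdp1-/-;hTDP1 cells in the absence of CPT. ATP levels (CellTiter-Glo luminescence) are recorded after a ≥48 hr, 37 °C incubation.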
# DT40 TDP1 CPT: DT40-hTDP1 cell growth loss with CPT; Potency, µM (top dose mostly 46.2 µM), for the others: at the top dose activity change, negative = growth inhibition, most hits filed as inhibitors; chicken DT40 Tdp1-/-;hTDP1 cells + 20 nM CPT, ATP luminescence, 48 h; AID 686979; hit rate 12% among 420,000; further: potency means the concentration at half of the fitted maximal effect; on the % scale 0 is the no-effect control and ±100 the full control effect; nearly all actives have a fitted effect of over 55% in size
#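 Chicken DT40 Tdp1-/- cells stably complemented with human TDP1 were seeded at 400 cells/well in medium containing 20 nM camptothecin, exposed to pin-transferred compounds, and grown at 37 °C for at least 48 hr. Viability was read as ATP luminescence.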
# Chronic BCR inh: blocks chronic active B-cell receptor signaling; ABC-DLBCL IkBa-CBG/CBR reporter, luminescence ratio, 4 h; Potency, µM (series often up to 46.1 µM), for inactives: top-dose activity change, negative = inhibition, hits mostly inhibitors; hit rate 0.05% among 340,000; AID 493014; active means well fitted inhibition curve with a large enough effect in the signal ratio, with a control signal flat, not every such curve was filed as active; inconclusive means small, poorly fitted or top-dose-only effect, or effect the other way, or a change in a side signal; the % refers to the signal ratio;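 further: potency means the concentration at half of the fitted maximal effect; plate controls were basal doxycycline-induced cells for no effect and cells given 10 µM MG132 for full effect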
#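 TMD8 ABC-DLBCL cells carrying doxycycline-inducible green luciferase fused to IkappaBalpha plus unfused red luciferase were exposed to compounds (up to 46 uM) for 4 hrs at 37C. Activity came from the overlap-corrected green/red luminescence ratio.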
# Starred values were filed as active, the others as inactive; u = inconclusive; x = not tested or not shown; ! = repeats disagree; [ ] = dose if it differs, or a comment. Only some compounds are listed: those with a hit (about 19% of all), similar ones and a draw of the others. Unless noted, the call rests on the fitted dose curve; in most records, active means well fitted curve in the direction sought with a large enough effect; inconclusive means small, poorly fitted or top-dose-only effect, or another doubt; inactive means no such curve, though single readings can be large; an effect the other way counts as inactive or inconclusive.
SMILES,IL-1B inflam inh,SW480 rereplic,MCF10A rereplic,DT40 TDP1 no CPT,DT40 TDP1 CPT,Chronic BCR inh
O=C(CCn1cccn1)Nc1ccc2c(c1)OCCO2,-11,2%,3%,-17%,-1%,2%
CCc1nn2c(=O)cc(COC(=O)c3cc(Cl)c(OC)c(OC)c3)nc2s1,21,-4%,-3%,u,u,u
O=C1CCCN1CC(O)CS(=O)(=O)Cc1ccccc1Cl (centres undefined),11,-1%,0%,3%,25%,2%
O=C(C#Cc1ccccc1)Nc1ccc(F)cc1,-97*,u,0%,12µM*,u,u
COc1ccc(S(=O)(=O)NNC(=O)C23CC4CC(CC(C4)C2)C3)cc1[N+](=O)[O-],-7,7%,-1%,u,-5%,1%
O=C(Nc1nc2cc3c(cc2s1)OCO3)C1=COCCO1,23,16µM*,u,13µM*,8.2µM*,u
CCCCn1c(N)c(N(CCOC)C(=O)COC(=O)CSc2cc(C)c3ccccc3n2)c(=O)[nH]c1=O,-2,-63%,-19%,-9%,-15%,-8%
Cn1c(O)c(N=Nc2ccccc2[N+](=O)[O-])c2ccccc21,17,-3%[9.22 µM],-6%,-2%,5%,0%
CCOc1ccccc1NC(=O)c1nnn(CC(=O)Nc2ccccc2CC)c1N,x,x,x,-29%,1%,x
O=C(Nc1ccccc1)Nc1cccc2ccccc12,2,-6%,u,u,16µM*,u
CNC(=S)N(CCc1c(C)[nH]c2ccc(C)cc12)Cc1ccc(OC)c(OC)c1,-18,-7%,1%,u,u,-10%
Cn1cnc2cc(NCc3ccccc3O)ccc21,4,3%,3%,5%,8%,u
O=S(=O)(c1c(F)cccc1F)N1CCCC2CCCCC21 (centres undefined),12,-6%,15%,21µM*,u,0%
O=C(C1=C[C@@H](C2CC2)C[C@@H](OCc2ccc(CO)cc2)O1)N1CCN(Cc2ccc3c(c2)OCO3)CC1,-28,4%[9.22 µM],0%,21µM*,u,u
Cc1c(Cc2ccccc2)sc(NC(=O)/C=C/c2cccc3ccccc23)c1C(N)=O,10,u,2.3µM*,3.3µM*,3.7µM*,-5%
Fc1ccc(-c2[nH]ncc2CN2CCN(c3ccc(F)cc3)CC2)cc1,x,12%,-5%,u,-26%,5%
COc1cc(-c2nn3c(-c4ccco4)nnc3s2)cc(OC)c1OC,x,x,x,x,x,1%
CCOC(=O)CSc1cc(C)c(C#N)c2nc3ccccc3n12,18,-2%,-8%,23µM*,u,3%
COc1ccc(NC(=S)c2ccc(N(C)C)cc2)cc1,30,9%,3%,-26%,u,u
CCC(=O)N1CCc2cc(CNC(=O)Cc3ccc(OC)c(OC)c3)ccc21,x,x,x,u,-23%,10%
Cc1sc(NC(=O)CSc2nnc(N)s2)c(C#N)c1C,-7,-21%,-15%,1%,22%,u
CCOC(=O)Nc1ccc2c(c1)C(=NNC(=S)NC)c1ccccc1-2,27,x,x,3.3µM*,4.6µM*,x
Cc1ccccc1-c1n[nH]c(=S)n1/N=C/c1c(C)nn(-c2ccccc2)c1C,-10,-3%,4%,-1%,-2%,3%
Cc1nc(C)n(CC(=O)N2CCCC(C(=O)c3cccc4ccccc34)C2)n1 (centres undefined),61,-128%,2%,u,-3%,-1%
O=S(=O)(C/C(=C/CO)S(=O)(=O)c1ccccc1)c1ccccc1,-106*,1.2µM*,0.82µM*,2.3µM*,0.82µM*,u
SMILES,IL-1B inflam inh,SW480 rereplic,MCF10A rereplic,DT40 TDP1 no CPT,DT40 TDP1 CPT,Chronic BCR inh
CCSc1nnc(NC(=O)C(C)(C(F)(F)F)C(F)(F)F)s1,-1,-8%,13%,18µM*,23µM*,u
COC(=O)c1cc2occc2n1CC(=O)Nc1ccc(N(C)C)cc1,x,x,x,-29%,-23%,x
CCOC(=O)C1=C(C)OC(N)=C(C#N)C1c1ccccc1 (centres undefined),-4,-3%,-6%,u,u,14%
CCC(=O)N(Cc1cc2cc(OC)ccc2[nH]c1=O)c1ccc(C)cc1,-13,1%,0%,10µM*,u,-16%
CCN(CC)S(=O)(=O)c1ccc2c(c1)N(CC(=O)Nc1ccc(C)cc1C)C(=O)C1CCCN21 (centres undefined),x,x,x,u,7%,x
COCCN(C(=O)c1ccc2c(c1)S(=O)(=O)N=C1CCCCCN12)c1c(N)n(CC(C)C)c(=O)[nH]c1=O,5,-5%,3%,20%,2%,x
CCOc1cc(N2CCOCC2)c(OCC)cc1NC(=O)CN1C(=O)NC(C)(c2ccc(OC)cc2)C1=O (centres undefined),0,-22%,-5%,9%,-6%,x
Cc1ccc2nc(NCC(N)=O)nc(-c3ccccc3)c2c1,u,18µM*,u,-29%,-27%,u
Cc1nnc(N2CCC(C(=O)NC(C)C)CC2)c2nn(-c3ccccc3)c(C)c12,x,x,x,-23%,-21%,-6%
COc1ccc(N(CC(=O)N2CCc3ccccc32)S(=O)(=O)c2c(C)n[nH]c2C)cc1,-54*,-9%,-1%,u,-29%,-8%
CCN(C(=O)C1CCC(CNS(=O)(=O)c2cccc3nsnc23)CC1)c1ccc(C)c(C)c1 (centres undefined),x,x,x,26µM*,u,x
CN(C(=O)CN1C(=O)S/C(=C\c2ccccc2)C1=O)C1CCS(=O)(=O)C1 (centres undefined),-7,0%,-4%,-4%,16%,-16%
O=C(Nc1nc2nc(-c3ccccc3)cc(-c3ccccc3)n2n1)c1ccco1,-4,0%,-2%,23µM*,23µM*,8%
COc1c(C)cc(C(O)c2ncc(-c3ccc4ccccc4c3)[nH]2)cc1C (centres undefined),0,x,x,u,u,x
O=C(NCc1ccccc1)c1ccc2nc(CCc3ccccc3)oc2c1,x,x,x,u,-28%,x
CCC(C)(C)c1ccc(OCCCC[n+]2ccccc2)c(C(C)(C)CC)c1,-14,u,u,0.012µM*,0.58µM*,u
